High-throughput results as filed in PubChem BioAssay.
Only some compounds are listed: those with a hit (about 2.2% of all), similar ones and a draw of the others.
MOR-DOR inv ag: inverse agonists of human mu-delta opioid receptor heterodimerization | cell-based MOR-DOR heterodimer luminescence, inverse agonism | inhibition, % at 9.3 µM | actives 0.21% (n = 340,000) | AID 504357; in the data active means inhibition above about 22%, passing the limit was not always enough;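 further: 0% = cells with DMSO and 100% = wells without cells with DMSO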
HTR5A inv ag: HTR5A inverse agonism, opioid heterodimer counter-screen; inhibition, % at 9.3 µM; actives 0.083% (n = 340,000); HTR5A cell line, luminescence; AID 504634; in the data active means inhibition mostly above about 23%, no sharp cut-off; inactive means mostly below about 18%;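 further: 0% = cells with DMSO and 100% = no-cell wells with DMSO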
HTR2A ag: activates the mouse 5-HT2A serotonin receptor | P35363 | CHO-K1 mHTR2A beta-arrestin complementation, luminescence; percent of 30 µM serotonin response | activation, % at 7.6 µM | actives 0.66% (n = 360,000);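 active means activation above a run cutoff, the mean activation of all tested compounds plus 3 SD, cut at about 14% in these data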;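 further: 0% = plate median of compound wells and 100% = 30 µM serotonin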
HTR5A ag: activates human HTR5A in OPRM1-OPRD1 agonist counter-screen; HTR5A agonist assay, luminescence, cell-based; activation, % at 9.3 µM; actives 0.61% (n = 340,000); AID 504692; in the data active means activation mostly above about 9.5%, no sharp cut-off; inactive means mostly below about 7.6%;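 further: 0% = cells with vehicle only and 100% = reference agonist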
MOR-DOR ag-1: OPRM1-OPRD1 heterodimerization agonism; AID 504326; cells, luminescence; P35372+P41143; activation, % at 9.3 µM; actives 0.3% (n = 340,000);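 further: 0% = vehicle-treated cells and 100% = reference agonist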
HGIII-sPLA2 inh: Inhibits HGIII-sPLA2 liposome hydrolysis, primary screen; inhibition, % at 12.2 µM; AID 743126; Q9NZ20; actives 0.56% (n = 370,000); QFRET BODIPY PC-A2 liposome hydrolysis, fluorescence;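 active means inhibition above mean plus 3 SD of compounds lying within the high and low control bounds, cut at about 19% in these data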;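 further: 0% = median of test compound wells and 100% = no enzyme DMSO wells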
Target sequence (Q9NZ20 whole entry, looked up): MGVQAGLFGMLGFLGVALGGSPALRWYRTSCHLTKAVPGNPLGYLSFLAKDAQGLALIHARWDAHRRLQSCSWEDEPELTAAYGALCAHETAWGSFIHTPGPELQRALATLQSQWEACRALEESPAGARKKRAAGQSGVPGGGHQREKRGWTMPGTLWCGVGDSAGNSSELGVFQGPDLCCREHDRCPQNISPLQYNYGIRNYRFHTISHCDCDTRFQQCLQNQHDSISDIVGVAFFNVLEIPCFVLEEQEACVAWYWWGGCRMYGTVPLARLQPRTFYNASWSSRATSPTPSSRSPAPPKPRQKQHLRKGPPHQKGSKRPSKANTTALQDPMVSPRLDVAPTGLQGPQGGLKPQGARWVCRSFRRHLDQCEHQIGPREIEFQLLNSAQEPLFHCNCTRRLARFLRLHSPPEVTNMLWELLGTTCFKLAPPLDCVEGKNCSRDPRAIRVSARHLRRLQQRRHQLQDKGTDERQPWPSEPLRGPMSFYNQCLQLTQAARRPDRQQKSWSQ
MOR-DOR ag-2: promotes OPRM1-OPRD1 heterodimerization in HTR5A counter-screen | shares compounds with HTR5A ag | U2OS counter-screen cells, complementation luminescence, 3 h | activation, % at 9.3 µM | actives 13% (n = 800)
HTR5A ag confirm: confirmation of human HTR5A agonists; shares compounds with HTR5A ag; HTR5A agonist cell assay, luminescence; activation, % at 9.3 µM; actives 17% (n = 800); in the data active means activation above about 17%;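 further: 0% = cells with vehicle only and 100% = full reference agonist response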
Starred values were filed as active, the others as inactive; · = no result given. Unless noted, no stated cut-off is given here; in the data, active means activation above about 18%; inactive means the rest.

SMILES	MOR-DOR inv ag	HTR5A inv ag	HTR2A ag	HTR5A ag	MOR-DOR ag-1	HGIII-sPLA2 inh	MOR-DOR ag-2	HTR5A ag confirm
Cc1ccc(C(=O)c2coc3c2C(=O)C(=O)c2ccccc2-3)cc1	-73	-33	6	19*	13	-5	7	7
CN(C(=O)c1cccc(NC(=O)Cc2ccc(NC(=O)C3CCCN(C(=O)CCc4ccccc4)C3)cc2)c1)C1CCC1 (stereo unspecified)	-20	-77	2	20*	4	-29	5	5
Cc1ccsc1C=Nn1c(-c2n[nH]c3c2CCC3)n[nH]c1=S	·	·	·	·	·	10	·	·
CCOC(=O)c1c(NC(=O)CSc2n[nH]c(CNc3ccccc3)n2)sc(C)c1C	-50	-12	3	23*	9	-17	6	4
c1ccc2c(c1)nc(N1CCOCC1)c1ccccc12	-14	4	-2	19*	3	0	4	3
COc1cc(CCNc2ccc3nnc(-c4ccccc4)n3n2)cc(OC)c1OC	6	-51	0	17*	-1	-3	0	3
CCn1ncc(/C=N\NC(=O)c2csc3ccccc23)c1C	16	-71	11	18*	-3	2	49*	-4
COc1ccc(CN(C(=O)c2snc(C(N)=O)c2N)C(C(=O)NC2CCCC2)c2ccc(OC)c(OC)c2)cc1 (stereo unspecified)	8	-28	-2	6	-2	-6	·	·
Cc1cc2nc(-c3ccc(SCC(=O)Nc4ccc(S(=O)(=O)NC5CC5)cc4)nc3)[nH]c2cc1C	-44	-21	-5	6	7	-12	·	·
CCc1ccc(Nc2nnc(SCC(=O)NC(=O)c3cccn3C)s2)cc1	-66	-35	5	15*	13	-10	0	-1
COc1cc(NC(=O)COc2ccccc2[N+](=O)[O-])ccc1NC(=O)c1cccs1	-50	-42	2	16*	9	4	7	9
CC(COc1ccccc1)CN1CCC(C(O)(c2ccccc2)c2ccccc2)CC1 (stereo unspecified)	·	·	·	·	·	-10	·	·
CC(C)c1c(C(=O)N/N=C/c2ccc(OCc3ccc(F)cc3)cc2)nnn1-c1nonc1N	-21	-8	-1	15*	4	2	7	-1
O=C(C1CCCN1S(=O)(=O)c1cccc([N+](=O)[O-])c1)N1CCN(c2ccccc2)CC1 (stereo unspecified)	·	·	·	·	·	-1	·	·
COC(=O)CCCC1=CC2=C(c3ccccc3)C(=O)C(C)(OC(=O)C3CCCC3)C(=O)C2=CN1CCc1c[nH]c2ccccc12 (stereo unspecified)	-6	-12	-2	15*	1	-14	2	8
CC(C)CN1C(=O)[C@@]2(CC(=O)N(C)C2c2ccccc2)c2cc(-n3cc(CCCC#N)nn3)ccc21 (stereo partly specified)	·	·	·	·	·	-6	·	·
Cc1noc(C)c1S(=O)(=O)N(C)C[C@@H]1OCc2cnnn2CCCC(=O)N([C@@H](C)CO)C[C@@H]1C	·	·	·	·	·	-2	·	·
Cc1nc(NC(=O)COc2ccccc2)sc1C(=O)Nc1cccc(Cl)c1	-16	-46	-3	18*	3	-5	4	4
COc1nc(Nc2cccc(F)c2)nc(OC)n1	11	12	-8	-3	-2	-2	·	·
Cc1ccc(C(=O)N(C)[C@H]2C[C@H]3c4[nH]c5c(-c6ccc7c(c6)OCO7)cccc5c4CCN3C[C@H]2[C@H](C)O)cc1	·	·	·	·	·	3	·	·
O=C1C2ON(c3ccccc3)C(c3ccncc3)C2C(=O)N1c1ccc(N2CCOCC2)cc1 (stereo unspecified)	4	-56	9	20*	-1	-3	-2	-5
O=C1CSC(=Nc2ccc(Cl)cc2)N1	0	-3	5	4	0	5	·	·
COC(=O)[C@]12C[C@H](CC(=O)NCC3CCCCC3)C(=O)N(Cc3ccc(Cl)cc3Cl)C1=C[C@H](C(C)(C)C)O[C@@H]2C	·	·	·	·	·	-3	·	·
Cc1cc(C(=O)COC(=O)c2ccc(O)cc2O)c(C)n1-c1ccc(OC(F)F)cc1	-50	-12	2	27*	8	-30	1	25*
O=C(Nc1ccc2c(c1)OCO2)O[C@@H]1CC[C@@]23CCCN2C(=O)CCC[C@H]3C1	·	·	·	·	·	-1	·	·
SMILES	MOR-DOR inv ag	HTR5A inv ag	HTR2A ag	HTR5A ag	MOR-DOR ag-1	HGIII-sPLA2 inh	MOR-DOR ag-2	HTR5A ag confirm
COc1ccc(CC(C)N2CCN(c3cccc(C(F)(F)F)c3)CC2)cc1OC (stereo unspecified)	-27	-106	-4	33*	5	6	11	29*
CC(C)Cn1c(N)cc(=O)n(C)c1=O	10	-13	1	4	-2	1	·	·
Cc1ccc(-n2c(CNc3ccc(F)cc3)nnc2SCC(=O)O)cc1	·	·	0	·	·	-6	·	·
CN(C)c1ccc(NC(=S)N2CCN(c3ncc(C(F)(F)F)cc3Cl)CC2)cc1	-11	-10	6	16*	2	5	1	5
CCOc1ccc(N=C2NC(=O)CS2)cc1	-1	-1	4	0	0	1	·	·
COc1ccc(C(C)NC(=O)c2ccccc2)cc1 (stereo unspecified)	-5	5	2	-3	1	·	·	·
CCOC(=O)[C@]12CCCCC/C=C\1N(CCc1ccc(Cl)cc1)C(=O)[C@H]2CC(=O)NCc1cccc(C(F)(F)F)c1	·	·	·	·	·	-17	·	·
C=CCn1c(SCC(=O)c2ccc(OC)cc2)nnc1-c1cc2cccc(OC)c2o1	-24	-45	2	15*	6	-21	4	12
CCC(C)NS(=O)(=O)c1ccc(S(=O)(=O)N(CC(=O)Nc2ccccc2)Cc2ccco2)cc1 (stereo unspecified)	-4	-9	3	15*	1	-54	-1	2
O=C(OCC(=O)c1ccc(S(=O)(=O)N2CCCC2)cc1)C1=COCCO1	28	7	-1	-3	-5	-13	·	·
Cc1ccc(C(=O)N2CCN(Cc3nc4sc5c(c4c(=O)[nH]3)CCCC5)CC2)cc1	22	6	-5	-2	-4	11	·	·
CC(C)C(=O)NCCc1nc2ccccc2n1CCCOc1ccc(Cl)cc1	-1	12	-10	-4	0	-14	·	·
O=C(Nc1ccc(N2CCN(Cc3ccccc3F)CC2)cc1)c1ccc([N+](=O)[O-])o1	-43	-23	-1	25*	8	5	-2	-1
O=[N+]([O-])c1cc(S(=O)(=O)Nc2ccc(Cl)cc2)ccc1N/N=C/c1ccncc1	12	-5	0	2	-2	-3	·	·
NS(=O)(=O)c1ccc(OCCCN2CCC(C(O)(c3ccccc3)c3ccccc3)CC2)cc1	·	·	·	·	·	-23	·	·
CCc1ccc(/C=C/C(=O)c2cc(Br)ccc(=O)c2O)cc1	-33	5	-2	17*	6	9	42*	5
O=C(CNS(=O)(=O)c1ccccc1)N1CCN(c2ccccc2)CC1	-13	-15	-3	16*	2	6	1	0
